{
  "source": "PubChem BioAssay AID2284381",
  "about": "(EPA ToxCast)",
  "note": "Records with an inconclusive call do not appear. Active and inactive are the calls of the source. Rule for the calls: active = hit-call score of the fitted dose curve at least 0.9, where 1 is the maximum; inconclusive = response in the unintended direction; inactive = score below 0.9.",
  "data": [
    {"tested_on": "Japanese medaka Retinoid X Receptor beta (RXRb), gene 100125505", "assay": "ATG_jmRXRb_EcoTox2: Attagene TRANS-FACTORIAL EcoTox-2 HepG2 Assay for Japanese medaka Retinoid X Receptor beta (RXRb)", "method": "ATG_EcoTox2 is a cell-based, multiplexed assay created by modifying the existing Attagene TRANS-FACTORIAL system to include a panel of nuclear receptors from some or all the following species: human (Homo sapiens), african clawed frog (Xenopus laevis), rainbow trout (Oncorhynchus mykiss), japanese medaka (Oryzias latipes), and zebrafish (Danio rerio). The ECOTOX2-FACTORIAL format uses HepG2, a human liver cell line, with measurements taken at 24 hours after chemical dosing in a 24-well plate. ATG_jmRXRb_EcoTox2 is one of 29 assay components calculated in the ATG_EcoTox2 assay. It is designed to make measurements of mRNA induction, a form of inducible reporter, as detected with fluorescence intensity signals by Reverse transcription polymerase chain reaction (RT-PCR) and Capillary electrophoresis technology.The assay endpoint ATG_jmRXRb_EcoTox2 was analyzed in the positive analysis fitting direction relative to DMSO as the negative control and baseline of activity. Using a type of inducible reporter, measures of mRNA for gain-of-signal activity can be used to understand the reporter gene at the transcription factor-level as they relate to the gene RXRb. Furthermore, this assay endpoint can be referred to as a primary readout, because this assay has produced multiple assay endpoints where this one serves a reporter gene function. […]\nHuman liver HepG2 cells are transiently transfected with multiple reporter transcription units (MRTUs) in 6-well plates using FuGene 6 reagent (Roche; 3 ml FuGene/1 mg DNA). […] A major difference between the CIS and TRANS system is that in CIS activities of endogenous TFs are measured, whereas the TRANS assay evaluates changes in activities of exogenous, chimeric NR-Gal4 proteins. […] The fragments were purified using Qiaquick PCR columns (Qiagen), analyzed on an ABI 3130xL genetic analyzer (Applied Biosystems) with peak positions identified by using a set of X-rhodamine (ROX)-labeled MapMarker1000 molecular weight standards (BioVentures). […]", "values": [
      {"smiles": "[Cl][Sn]([c]1ccccc1)([c]1ccccc1)[c]1ccccc1", "AC50": "0.171 µM (active)"},
      {"smiles": "CCCCOCN(C(=O)CCl)c1c(CC)cccc1CC", "AC50": "50 µM (active)"},
      {"smiles": "O=C(O)C(F)(F)C(F)(F)C(F)(F)C(F)(F)C(F)(F)C(F)(F)C(F)(F)F", "AC50": "31.4 µM (active)"}
    ]}
  ]
}
